L3MBTL1 inh = qHTS Assay for the Inhibitors of L3MBTL1. Lethal(3)malignant brain tumor-like protein 1 (Homo sapiens), Q9Y468. 0.66% of 230,000 active. Potency, µM (highest dose often 57.1 µM), for inactives: at the highest dose activity, negative = inhibition, usual class: inhibitors. AlphaScreen L3MBTL1–H3K9me1 peptide binding. AID 485360, 2010; also: % is scaled to controls: 0 for no effect and ±100 for the full control effect; nearly all actives have a fitted effect of over 60% in size
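First, the protein-peptide complex forms for 30 min at room temperature (L3MBTL1 50 nM, biotinylated H3K9me1 peptide 75 nM). Next, compounds are pin-transferred and incubated 30 min. Finally, AlphaScreen beads are added and read after 30 min.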
Sfp PPTase inh = qHTS Assay for Inhibitors of Bacillus subtilis Sfp phosphopantetheinyl transferase (PPTase); Biochemical Sfp PPTase activity, qHTS; 3.5% of 310,000 active; AID 1490, 2009; 4'-phosphopantetheinyl transferase ffp (Bacillus subtilis), Q9F4F7; Potency, µM, without a hit: largest response in the series, negative = inhibition, usual class: inhibitors;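 also: the enzyme is Sfp with the accession as filed and its product quenches rhodamine fluorescence; 0% = enzyme reaction without inhibitor and -100% = no enzyme wells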
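Fluorescence-quenching assay with 15 nM Sfp, 5 uM rhodamine-CoA and 12.5 uM BHQ-2-labelled ybbR peptide in pH 7.6 Hepes/MgCl2 buffer. Enzyme was pre-incubated with compound for 15 min at room temperature. Rate was taken from the 30-min fluorescence change (525/598 nm).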
G9a inh = qHTS Assay for Inhibitors of Histone Lysine Methyltransferase G9a. Histone-lysine N-methyltransferase EHMT2 (Homo sapiens), Q96KQ7. AID 504332, 2011. G9a H3K9 monomethylation, AlphaScreen, 2 h. 8.8% of 350,000 active. Potency, µM (titrated, usually from 102 µM), for inactives: top-dose activity, negative = inhibition, actives largely listed as inhibitors; also: % is scaled to controls: 0 for no effect and ±100 for the full control effect; nearly all actives have a fitted effect of over 75% in size
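Enzyme 20 nM + cpd, 15 min RT; add b-H3K9 pep 500 nM / SAM 20 uM; 2 h RT; anti-H3K9me1 Ab 0.5 ug/mL + SA donor / anti-rabbit acceptor beads 20 ug/mL each, 10 min; AlphaScreen read.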
BAZ2B inh = qHTS Assay for Inhibitors of BAZ2B | Bromodomain adjacent to zinc finger domain protein 2B (Homo sapiens), Q9UIF8 | AlphaScreen BAZ2B-H3K14Ac peptide displacement | Potency, µM (top dose mostly 114 µM), without a hit: at the top dose activity change, negative = inhibition, hits mostly inhibitors | 4.4% of 360,000 active; also: % is scaled to controls: 0 for no effect and ±100 for the full control effect; nearly all actives have a fitted effect of over 60% in size
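Inhibition is scored as reduced AlphaScreen emission. The BAZ2B/b-H3(5-23)K14Ac complex (50 nM each) in PBS pH 7.4, 0.01% Tween-20 meets compound (up to 110 uM) for 30 min at RT before bead addition.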
HP1b binding inh = HTS for Inhibitors of HP1-beta Chromodomain Interactions with Methylated Histone Tails | Chromobox protein homolog 1 (Homo sapiens), P83916 | AlphaScreen HP1-beta / biotin-H3K9me3 peptide binding | Potency, µM (highest dose often 114 µM), for the others: top-dose activity change, negative = inhibition, hits mostly inhibitors | 0.56% of 390,000 active; also: nearly all actives have a fitted effect of over 70% in size
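HP1-beta protein (50 nM final) preincubated 30 min at room temperature with biotinylated H3(1-18)K9me3 peptide (50 nM) in PBS pH 7.4, 0.01% Tween-20, then compound added for 30 min. AlphaScreen streptavidin donor/nickel chelate acceptor beads (10 ug/mL final), 30 min dark, luminescence read.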
JMJD2A Tudor inh = qHTS Assay for Inhibitors of JMJD2A-Tudor Domain. Potency, µM (highest dose often 114 µM), inactives show at the top dose activity change, negative = inhibition, most hits filed as inhibitors. Lysine-specific demethylase 4A (Homo sapiens), O75164. 4.4% of 390,000 active. AlphaScreen JMJD2A-Tudor / H3K4me3 peptide binding; also: % is scaled to controls: 0 for no effect and ±100 for the full control effect; nearly all actives have a fitted effect of over 50% in size
Target sequence (O75164 whole entry, looked up, the tested form may be a part): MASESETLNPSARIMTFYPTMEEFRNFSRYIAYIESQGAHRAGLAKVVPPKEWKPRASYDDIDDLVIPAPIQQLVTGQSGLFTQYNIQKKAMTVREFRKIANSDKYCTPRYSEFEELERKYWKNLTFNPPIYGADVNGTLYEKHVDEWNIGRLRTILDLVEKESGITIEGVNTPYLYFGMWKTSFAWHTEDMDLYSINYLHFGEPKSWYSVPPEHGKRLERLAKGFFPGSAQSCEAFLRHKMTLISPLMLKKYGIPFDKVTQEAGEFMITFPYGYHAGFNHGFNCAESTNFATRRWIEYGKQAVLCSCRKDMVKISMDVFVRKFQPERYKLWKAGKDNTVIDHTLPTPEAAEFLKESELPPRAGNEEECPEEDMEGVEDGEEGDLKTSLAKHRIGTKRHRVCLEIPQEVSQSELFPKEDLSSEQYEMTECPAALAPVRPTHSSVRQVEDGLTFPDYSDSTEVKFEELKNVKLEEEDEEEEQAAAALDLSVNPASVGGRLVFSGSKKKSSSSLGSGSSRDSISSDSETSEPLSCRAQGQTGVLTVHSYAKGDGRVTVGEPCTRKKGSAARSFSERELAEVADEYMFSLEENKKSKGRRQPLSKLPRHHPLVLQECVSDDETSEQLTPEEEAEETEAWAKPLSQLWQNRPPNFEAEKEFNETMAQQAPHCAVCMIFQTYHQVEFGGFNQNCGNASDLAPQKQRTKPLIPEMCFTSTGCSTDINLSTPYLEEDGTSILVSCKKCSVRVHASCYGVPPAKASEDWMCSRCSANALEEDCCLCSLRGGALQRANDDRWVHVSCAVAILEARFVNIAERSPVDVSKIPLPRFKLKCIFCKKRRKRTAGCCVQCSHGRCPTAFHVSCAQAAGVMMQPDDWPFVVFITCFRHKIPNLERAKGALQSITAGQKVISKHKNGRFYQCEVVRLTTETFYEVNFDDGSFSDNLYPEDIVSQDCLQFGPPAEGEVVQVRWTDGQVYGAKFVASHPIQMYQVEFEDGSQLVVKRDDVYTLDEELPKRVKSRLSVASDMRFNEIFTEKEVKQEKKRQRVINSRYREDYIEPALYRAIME
* marks the source's active call; other numbers are inactive results; ? = inconclusive; · = not tested or not shown; [ ] = another dose, or the depositor's remark. Rows were chosen to be rich in hits. Some 12% of all compounds tested hit in one or more screens of this group. Calls follow the shape of the dose curve; as a rule, active = well fitted curve in the direction sought with a large enough effect; inconclusive = small, poorly fitted or top-dose-only effect, or another doubt; inactive = no such curve, though single readings can be large; an effect the other way counts as inactive or inconclusive. Potency is read from the fitted curve at half-maximal effect.

SMILES	L3MBTL1 inh	Sfp PPTase inh	G9a inh	BAZ2B inh	HP1b binding inh	JMJD2A Tudor inh
CC1=CC(C)(C)Nc2ccc(Cc3ccc4c(c3)C(C)=CC(C)(C)N4)cc21	?	-3%	10µM*	14µM*	?	18µM*
C=C1CCN(C(Cc2ccccc2)C(=O)N2CCOCC2)S(=O)(=O)c2ccccc21 (centres undefined)	·	8%	·	·	15%	-3%
O=S(=O)(Nc1ccc(-c2ccc3nncn3n2)cc1)c1cccs1	6%	·	2%	-1%	-8%	-15%
O=C(N/N=C/c1ccc(O)c(O)c1)c1ccc(-n2cnnn2)cc1	?	·	?	50µM*	-12%	?
CC(=O)Nc1ccc(S(=O)(=O)N2CCN3CCCC3C2)cc1 (centres undefined)	·	19%	79µM*	-9%	30%	-1%
O=C(O)c1cc(N=Cc2c(O)c3ccccc3oc2=O)ccc1O	·	?	50µM*	-20%	12%	-22%
CC(=O)Nc1ccc(S(=O)(=O)Nc2nc3ccccc3s2)cc1	·	6%	8%[12.7 µM]	-10%	29%	-11%
O=C(COc1ccccc1)NS(=O)(=O)c1ccccc1	·	20%	3.5µM*	-16%	31%	-6%
Cc1ccc(NC2=C(Cl)C(=O)OC2NC(=O)c2ccccc2)cc1 (centres undefined)	0%	3%	26%[59 µM]	-5%	15%	-8%[57.1 µM]
CN(C)c1ccc(NC(=O)Cn2nnc3sc4c(c3c2=O)CCC(C(C)(C)C)C4)cc1 (centres undefined)	·	·	4.5µM*	?	-10%	?
COc1ccc(OC)c(CN2CCN(Cc3cc(=O)oc4cc(O)ccc34)CC2)c1	·	-2%	35µM*	-19%	15%	-20%
O=C(O)c1ccc(Cl)c(S(=O)(=O)N(Cc2ccccc2)c2ccc(Cl)cc2)c1	·	19%	50µM*	-23%	17%	-17%
Cc1nnc2c(N3CCN(c4ccc(F)cc4)CC3)nc3ccc(C(=O)c4ccccc4)cc3n12	·	·	19%[59 µM]	-8%	59%	-6%
Cc1nc2c3ccccc3nc(NNC(=O)CCC(=O)NCCC(C)C)n2n1	?	-5%	50µM*	-1%	37%	8%
OC(CNCCc1ccccc1)COc1ccc(OCC(O)CNCCc2ccccc2)cc1 (centres undefined)	-14%	-4%	·	-22%	12%	?
CN1C(=O)C2(c3ccccc31)C1CCCC=C1C(C#N)=C(N)C2(C#N)C#N (centres undefined)	·	13µM*	-46%[2.33 µM]	23%	38%	2%[11.4 µM]
O=S1(=O)CCN(Cc2ccccn2)CC1	·	17%	?	1%	26%	8%
COc1ccc(NC(=O)CSc2n[nH]c(-c3ccccc3)n2)cc1Cl	·	·	-4%[59 µM]	3%	18%[57 µM]	-12%
O=C(CN1C(=O)NC2(CCCC2)C1=O)N1CCN(S(=O)(=O)c2ccccc2)CC1	1%	24%	12%	·	60%	-6%
COc1ccc2[nH]c(=O)c(CN(C(=O)c3cccc(Cl)c3)c3ccccc3C)cc2c1	·	·	-39%[59 µM]	0%	17%	-22%
CCCCC1=CC2=CC(=O)C(C)(OC(=O)CC)C(=O)C2=CN1CCc1ccccn1 (centres undefined)	·	11%	1%[59 µM]	-21%	10%	-28%
CCN1C(=O)C2(c3ccccc31)c1c(oc3ccc(C)cc3c1=O)C(=O)N2CCCOC(C)C (centres undefined)	·	·	1%[59 µM]	-1%	5%	-19%
COc1cc2ccccc2cc1C(=O)Nc1ccc2oc(-c3ccccc3)nc2c1	·	·	-38%[59 µM]	0%	36%	9%
Cc1cc2oc(=O)c(CC(=O)O)c(C)c2c2occ(-c3ccccc3)c12	·	·	-32%[59 µM]	-16%	16%	-20%
O=C(COc1ccccc1)Nc1nnc(-c2ccco2)o1	?	-18%	?	18µM*	15%	14µM*
SMILES	L3MBTL1 inh	Sfp PPTase inh	G9a inh	BAZ2B inh	HP1b binding inh	JMJD2A Tudor inh
Oc1c(Cl)cc(Cl)cc1/C=N/c1nccs1	·	50µM*	8.9µM*	-2%	16%	-18%
CC1CCN(C2CCN(C(=O)c3ccccc3F)CC2)CC1	9%	-12%	28µM*	?	?	0.89µM*
Cc1cc(C)c(C(=O)c2cccs2)c(C)c1	·	·	·	·	107%	33%
CC(C)(C)Nc1nc(SCC(=O)Nc2ccccc2Cl)nc(N2CCOCC2)n1	·	-6%	·	79µM*	14%	-20%
O=C1C2C3C=CC(C2C(=O)N1c1ccccc1O)C1C2C(=O)N(c4ccccc4O)C(=O)C2C31 (centres undefined)	0%	18%	-8%	-11%	37%	-21%
COc1ccc(NC(=S)NNS(=O)(=O)c2ccc3ccccc3c2)c(OC)c1	-1%	7%	·	?	?	25µM*
CCc1nc2nc(C)c(NS(=O)(=O)c3ccc(C)cc3)c(=O)n2[nH]1	·	·	-28%[59 µM]	-10%	29%	-3%
CS(=O)(=O)N1CCc2cc(-c3csc(NC(=O)Cc4cccs4)n3)ccc21	·	18%	-29%[12.7 µM]	-24%	10%	-22%
COC(=O)c1ccc(CSc2c(C(C)C)cnc3c2c(=O)n(C)c(=O)n3C)cc1	·	·	-43%[59 µM]	-3%	17%[57 µM]	-1%
CC(C)(C)c1ccc(C(=O)N(Cc2ccc(F)cc2)Cc2ccco2)cc1	·	·	?	15%	69%	-5%
CCOC(=O)c1c(NC(=O)c2c(C(=O)O)cccc2[N+](=O)[O-])sc2c1CCCC2	·	18µM*	8.9µM*	-24%	?	?
CCCCn1c(N)c(N(CCOC)C(=O)c2cc(-c3ccc(F)cc3)nc3ccccc23)c(=O)[nH]c1=O	-7%	·	45µM*	2%	36%	-10%
COc1ccc(-c2csc(NC(=O)CSCc3c(C)noc3C)n2)cc1OC	·	-6%	·	?	-2%	-28%
CC1CCCC(C)N1C(=O)Cn1cc(/C=C2/C(=O)Nc3ccccc32)c2ccccc21 (centres undefined)	·	6%	10µM*	?	?	?

Compound activity deposited in PubChem BioAssay by National Center for Advancing Translational Sciences (NCATS).
